Assay results: PubChem BioAssay
Records with an inconclusive call do not appear. The source made the active and inactive calls. Rule as the data show it, unless noted: active = percent of DMSO control GFP below about 86%; inactive = the rest, inconclusive results apart.

Legend:
[1] = rapamycin-like changes in RPL19A-GFP expression – cell-based, S. cerevisiae, multiplex flow cytometry, primary screen (AID 1862);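 also: lower values mimic rapamycin by blocking the RPL19A rise seen in DMSO cells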; conditions: S. cerevisiae RPL19A-GFP strain, flow cytometry fluorescence, 3 h; at 10 µM; stronger effect = lower value
[2] = TOR pathway GLN3 branch reporter MEP2-GFP changes – S. cerevisiae, multiplex flow cytometry, primary screen (AID 1867;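 active = GFP response, as percent of the DMSO control, above the screen-wide mean plus 3 SD, about 139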;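 also: median GFP channel fluorescence of barcode-gated MEP2-GFP cells measured by flow cytometry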); conditions: S. cerevisiae MEP2-GFP strain, 3 h, at 10 µM, stronger effect = higher value, 100% means same as DMSO wells
[3] = TOR pathway RTG branch CIT2 reporter changes – S. cerevisiae, GFP fusion, multiplex flow cytometry, primary screen (AID 1870;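 active = percent response above a set limit, the screen-wide mean plus 3 SD, cut at about 130% in these data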;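 also: barcoded CIT2-GFP strain pooled with four other GFP strains with rapamycin as positive control; median GFP fluorescence per well over plate mean of DMSO wells so 100% = DMSO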); conditions: S. cerevisiae CIT2-GFP expression, 3 h, at 10 µM, stronger effect = higher value
[4] = TOR pathway LAP4-GFP level changes – S. cerevisiae, multiplex flow cytometry, primary screen (AID 1873;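 active = GFP signal, as percent of the solvent control, above the screen mean plus 3 SD, about 149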); conditions: S. cerevisiae LAP4-GFP expression, 3 h, at 10 µM, stronger effect = higher value
[5] = yeast AGP1-GFP level changes, GLN3 branch – cell-based, multiplex flow cytometry, S. cerevisiae, primary screen (AID 1887;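 active = GFP signal above the screen-wide mean plus 3 SD, that is over about 124.5% of the solvent control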;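 also: AGP1-GFP fusion strain of S. cerevisiae within a five-strain barcoded multiplex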); conditions: 3 h, at 10 µM, stronger effect = higher value
[6] = reduced mouse 2C T cell binding to pMHC/ICAM-1 vesicles – MLPCN validation set, flow cytometry, LFA-1/ICAM-1 modulator project, pilot screen (AID 2523;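 active = response below a set limit, under 55% cells CD8-positive and vesicle-bound, and CD8 cells' 90th-percentile brightness under 279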;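 as to vesicle binding response: mean PE anti-B7-1 fluorescence of CD8+ cells relative to row control; 100% = QL9-loaded vesicles with DMSO vehicle in the same plate row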); conditions: 2C mouse CD8+ T cells, at 7 µM, stronger effect = lower value; double positive events: measured here: CD8+/vesicle+ event percentage
[7] = molecular target: Integrin beta-1 (Homo sapiens) + Integrin alpha-4 (Homo sapiens) (UniProt P13612+P05556); assay: alpha4beta1 integrin LIBS antibody binding reduction – U937 cells, HUTS-21 mAb, flow cytometry, validation set, VLA-4 allosteric modulator project, pilot screen (AID 2674;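 active = inhibition above 50%, about 3 SD of the validation set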;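 also: antibody binding induced by the VLA-4 ligand LDV present at three times its Kd; 0% = LDV ligand with antibody and no compound and 100% = antibody without LDV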); conditions: HUTS-21 LIBS mAb binding, at 6.7 µM, stronger effect = higher value, binding induced by LDV ligand
Sequence of Integrin beta-1 (Homo sapiens) + Integrin alpha-4 (Homo sapiens) (P05556 whole entry, looked up): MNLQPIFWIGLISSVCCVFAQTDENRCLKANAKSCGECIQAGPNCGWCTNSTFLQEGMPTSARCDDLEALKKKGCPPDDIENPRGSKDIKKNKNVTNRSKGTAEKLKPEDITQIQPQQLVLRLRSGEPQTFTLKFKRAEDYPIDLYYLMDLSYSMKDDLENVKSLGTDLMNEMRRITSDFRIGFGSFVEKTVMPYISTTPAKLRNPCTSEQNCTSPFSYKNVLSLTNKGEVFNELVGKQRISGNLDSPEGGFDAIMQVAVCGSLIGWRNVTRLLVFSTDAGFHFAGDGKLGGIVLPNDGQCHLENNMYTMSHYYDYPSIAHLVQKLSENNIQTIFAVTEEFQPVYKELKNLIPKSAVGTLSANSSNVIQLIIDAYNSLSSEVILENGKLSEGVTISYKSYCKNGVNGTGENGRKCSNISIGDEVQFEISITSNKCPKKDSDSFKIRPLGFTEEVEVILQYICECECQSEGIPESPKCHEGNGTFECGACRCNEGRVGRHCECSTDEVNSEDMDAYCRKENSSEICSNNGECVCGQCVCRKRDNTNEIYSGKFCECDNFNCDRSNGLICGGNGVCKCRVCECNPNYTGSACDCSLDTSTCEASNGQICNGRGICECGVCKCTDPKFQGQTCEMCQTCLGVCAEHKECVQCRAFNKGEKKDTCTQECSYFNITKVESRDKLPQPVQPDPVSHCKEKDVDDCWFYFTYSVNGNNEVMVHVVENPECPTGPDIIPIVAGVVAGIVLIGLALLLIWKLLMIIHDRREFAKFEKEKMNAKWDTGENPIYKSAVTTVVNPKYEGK
Sequence of Integrin beta-1 (Homo sapiens) + Integrin alpha-4 (Homo sapiens) (P13612 whole entry, looked up): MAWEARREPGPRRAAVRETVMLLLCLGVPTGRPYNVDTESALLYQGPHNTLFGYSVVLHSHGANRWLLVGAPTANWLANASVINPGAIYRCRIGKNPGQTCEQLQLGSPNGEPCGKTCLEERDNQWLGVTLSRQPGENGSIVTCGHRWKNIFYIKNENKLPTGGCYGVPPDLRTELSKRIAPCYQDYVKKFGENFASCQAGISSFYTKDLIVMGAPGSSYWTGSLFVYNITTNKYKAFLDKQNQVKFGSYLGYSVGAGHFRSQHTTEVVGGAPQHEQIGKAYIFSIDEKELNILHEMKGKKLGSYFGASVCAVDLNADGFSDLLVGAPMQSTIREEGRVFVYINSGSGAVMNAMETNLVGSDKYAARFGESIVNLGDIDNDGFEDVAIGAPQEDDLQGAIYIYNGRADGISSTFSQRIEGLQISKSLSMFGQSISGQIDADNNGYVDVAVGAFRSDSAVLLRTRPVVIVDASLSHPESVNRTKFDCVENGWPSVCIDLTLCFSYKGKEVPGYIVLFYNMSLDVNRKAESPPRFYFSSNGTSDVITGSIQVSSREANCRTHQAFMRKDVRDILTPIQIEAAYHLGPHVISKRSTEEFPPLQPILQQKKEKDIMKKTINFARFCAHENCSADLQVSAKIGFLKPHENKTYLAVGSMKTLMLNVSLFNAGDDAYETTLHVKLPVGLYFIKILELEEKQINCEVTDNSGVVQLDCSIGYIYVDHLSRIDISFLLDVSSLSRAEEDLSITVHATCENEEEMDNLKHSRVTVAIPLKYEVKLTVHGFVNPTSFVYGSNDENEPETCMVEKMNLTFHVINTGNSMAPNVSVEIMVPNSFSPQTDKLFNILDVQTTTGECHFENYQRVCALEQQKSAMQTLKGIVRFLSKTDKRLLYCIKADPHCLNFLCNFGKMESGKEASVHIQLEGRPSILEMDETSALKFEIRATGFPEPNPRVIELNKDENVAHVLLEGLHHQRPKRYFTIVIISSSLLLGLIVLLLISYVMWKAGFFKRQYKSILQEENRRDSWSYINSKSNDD

[8] = calorie-restriction mimetic ROS inhibitors, yeast – validation compound set, pilot screen (AID 2706;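 active = superoxide response below 65% of plate, a cut near 3 SD across the whole screen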;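 also: yeast exposed to compound for one week at 30 degrees C before staining; 100% = mean of all compound wells on the same plate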); conditions: S. cerevisiae aging, superoxide DHE fluorescence; at 10 µM; stronger effect = lower value
[9] = molecular target: Beta-adrenergic receptor kinase 1 (Homo sapiens) (UniProt P25098); assay: GRK2 binders displacing RNA aptamer, biochemical, validation, human GRK2, bead flow cytometry (AID 488806;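 active = aptamer binding inhibition above 30%, about 3 SD of noise from non-fluorescent compounds; inactive = inhibition at or below 30%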); conditions: bead-bound GRK2, FAM-aptamer displacement, at 10 µM, stronger effect = higher value
Sequence of Beta-adrenergic receptor kinase 1 (Homo sapiens) (P25098 whole entry, looked up): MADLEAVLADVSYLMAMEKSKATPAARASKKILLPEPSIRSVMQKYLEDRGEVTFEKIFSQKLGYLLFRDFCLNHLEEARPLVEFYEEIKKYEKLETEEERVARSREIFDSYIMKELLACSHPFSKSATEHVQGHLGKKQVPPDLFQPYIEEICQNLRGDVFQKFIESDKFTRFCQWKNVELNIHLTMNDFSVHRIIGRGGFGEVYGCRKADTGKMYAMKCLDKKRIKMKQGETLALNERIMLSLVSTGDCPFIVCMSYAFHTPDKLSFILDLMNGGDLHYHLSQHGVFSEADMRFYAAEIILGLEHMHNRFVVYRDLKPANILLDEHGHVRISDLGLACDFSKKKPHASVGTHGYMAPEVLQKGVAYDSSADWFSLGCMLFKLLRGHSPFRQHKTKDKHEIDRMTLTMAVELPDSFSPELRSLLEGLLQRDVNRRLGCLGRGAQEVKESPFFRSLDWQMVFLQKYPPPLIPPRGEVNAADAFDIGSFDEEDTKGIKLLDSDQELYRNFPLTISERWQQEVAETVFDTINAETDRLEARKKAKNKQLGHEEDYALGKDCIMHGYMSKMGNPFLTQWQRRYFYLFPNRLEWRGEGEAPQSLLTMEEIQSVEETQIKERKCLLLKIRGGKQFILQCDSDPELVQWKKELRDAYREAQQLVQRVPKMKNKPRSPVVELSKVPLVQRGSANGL

[10] = molecular target: Beta-2 adrenergic receptor (Homo sapiens) (UniProt P07550); assay: agonist-induced loss of surface beta2AR – cell-based, FAP fluorogen, flow cytometry, validation set, pilot screen (AID 504459;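 active = percent response above 42, roughly 3 SD of non-fluorescent test compounds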;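 also: agonist-driven loss of surface beta2AR via internalization measured by FAP dye flow cytometry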); conditions: Am2.2-beta2AR cells, at 10 µM, stronger effect = higher value
Sequence of Beta-2 adrenergic receptor (Homo sapiens) (P07550 whole entry, looked up): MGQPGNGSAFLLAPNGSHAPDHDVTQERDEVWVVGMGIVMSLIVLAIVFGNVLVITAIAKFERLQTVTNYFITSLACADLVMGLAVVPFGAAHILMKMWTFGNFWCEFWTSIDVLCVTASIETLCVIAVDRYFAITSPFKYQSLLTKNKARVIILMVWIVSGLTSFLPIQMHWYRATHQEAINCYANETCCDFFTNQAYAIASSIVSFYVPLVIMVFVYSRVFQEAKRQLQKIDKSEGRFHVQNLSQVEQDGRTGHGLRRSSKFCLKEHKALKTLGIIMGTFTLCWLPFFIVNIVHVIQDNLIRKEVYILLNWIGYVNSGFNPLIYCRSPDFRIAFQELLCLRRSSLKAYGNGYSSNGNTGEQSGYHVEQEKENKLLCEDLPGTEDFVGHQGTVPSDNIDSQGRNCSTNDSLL

[11] = molecular target: AP-2 complex subunit beta (Homo sapiens) (UniProt P63010); assay: beta-arrestin/AP2 interaction blockers – biochemical, validation set, GST-AP2 beads, flow cytometry, pilot screen (AID 504541;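 active = inhibition above 54%, about 3 SD of non-fluorescent compounds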;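 also: AP2 carries R879A mutation and is captured from E. coli lysate; bead-bound FITC arrestin peptide fluorescence measuring arrestin peptide binding to AP2; 0% = DMSO wells and 100% = excess unlabeled arrestin peptide control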); conditions: FITC arrestin peptide, at 10 µM, stronger effect = higher value, AP2 beta2 appendage fragment, R879A mutant
Sequence of AP-2 complex subunit beta (Homo sapiens) (P63010 whole entry, looked up, the tested form may be a part, one chain of several): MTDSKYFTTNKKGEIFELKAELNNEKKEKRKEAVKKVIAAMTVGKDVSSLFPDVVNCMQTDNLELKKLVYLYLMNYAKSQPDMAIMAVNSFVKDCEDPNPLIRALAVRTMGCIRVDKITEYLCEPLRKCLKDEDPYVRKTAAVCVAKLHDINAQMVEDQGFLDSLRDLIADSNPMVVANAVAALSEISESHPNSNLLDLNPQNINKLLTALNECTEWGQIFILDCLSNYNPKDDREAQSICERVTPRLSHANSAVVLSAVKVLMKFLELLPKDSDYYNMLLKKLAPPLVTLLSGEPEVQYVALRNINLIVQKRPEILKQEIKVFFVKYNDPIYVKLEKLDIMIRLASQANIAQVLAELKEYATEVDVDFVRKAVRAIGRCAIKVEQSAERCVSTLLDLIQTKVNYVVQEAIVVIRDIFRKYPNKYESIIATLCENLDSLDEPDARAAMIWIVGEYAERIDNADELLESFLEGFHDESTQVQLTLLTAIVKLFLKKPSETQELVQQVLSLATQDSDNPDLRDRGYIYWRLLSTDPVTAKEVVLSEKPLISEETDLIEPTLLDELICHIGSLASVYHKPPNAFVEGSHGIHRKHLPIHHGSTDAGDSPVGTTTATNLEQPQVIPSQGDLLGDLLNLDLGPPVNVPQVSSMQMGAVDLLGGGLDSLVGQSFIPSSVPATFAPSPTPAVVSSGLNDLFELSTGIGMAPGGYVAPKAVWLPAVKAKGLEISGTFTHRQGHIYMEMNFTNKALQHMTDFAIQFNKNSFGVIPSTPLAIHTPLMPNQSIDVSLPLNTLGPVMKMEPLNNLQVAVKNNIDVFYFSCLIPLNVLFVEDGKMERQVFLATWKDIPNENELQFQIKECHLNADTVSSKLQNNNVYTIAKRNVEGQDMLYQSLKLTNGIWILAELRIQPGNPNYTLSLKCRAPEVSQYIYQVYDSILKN

[12] = cytosolic pH regulators acting via V-ATPase – S. cerevisiae, pHLuorin, HTS validation (AID 504600; in the data active = response above about 15%;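 also: plate controls were DMSO for no effect and reference compound for full effect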); conditions: V-ATPase proton transport, at 10 µM, stronger effect = higher value
[13] = tested on: anti-desmoglein-3 scFv antibody binding to human DSG3; assay: blockers of pathogenic pemphigus antibody–desmoglein-3 binding – biochemical, validation compound set, bead-based, flow cytometry, pilot screen (AID 588368;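 active = binding below the plate cutoff, the plate median minus 3 SD, with a reading above zero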;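 also: signal is the median channel fluorescence of bead-bound GFP antibody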); conditions: Protein G beads, DSG3-Fc, scFv-GFP binding, at 10 µM, stronger effect = lower value
[14] = Nile Red efflux blockade in pump-expressing yeast – validation compound set, multiplex, phenotypic, pilot screen (AID 588506;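 active = efflux inhibition above 0.42, the validation set average plus 4 SD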;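 also: Nile Red retained in cells so higher fluorescence means more efflux inhibition; 0 = negative control wells and 1 = enniatin B 25 µM full block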); conditions: S. cerevisiae pump-expressing triplex, Nile Red efflux flow cytometry; at 10 µM; stronger effect = higher value; the pumps come from Candida albicans
[15] = molecular target: ATP-binding cassette sub-family B member 6 (Homo sapiens) (UniProt Q9NP58); assay: blockers of ABCB6-driven porphyrin uptake – K562-ABCB6 cells, flow cytometry, validation set, pilot screen (AID 588550;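 active = inhibition above the screen-wide mean plus 3 SD, about 51%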;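 also: 0% = DMSO wells and 100% = benzethonium chloride 70 µM positive control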); conditions: K562-ABCB6 porphyrin accumulation, 1 h, at 10 µM, stronger effect = higher value
Sequence of ATP-binding cassette sub-family B member 6 (Homo sapiens) (Q9NP58 whole entry, looked up): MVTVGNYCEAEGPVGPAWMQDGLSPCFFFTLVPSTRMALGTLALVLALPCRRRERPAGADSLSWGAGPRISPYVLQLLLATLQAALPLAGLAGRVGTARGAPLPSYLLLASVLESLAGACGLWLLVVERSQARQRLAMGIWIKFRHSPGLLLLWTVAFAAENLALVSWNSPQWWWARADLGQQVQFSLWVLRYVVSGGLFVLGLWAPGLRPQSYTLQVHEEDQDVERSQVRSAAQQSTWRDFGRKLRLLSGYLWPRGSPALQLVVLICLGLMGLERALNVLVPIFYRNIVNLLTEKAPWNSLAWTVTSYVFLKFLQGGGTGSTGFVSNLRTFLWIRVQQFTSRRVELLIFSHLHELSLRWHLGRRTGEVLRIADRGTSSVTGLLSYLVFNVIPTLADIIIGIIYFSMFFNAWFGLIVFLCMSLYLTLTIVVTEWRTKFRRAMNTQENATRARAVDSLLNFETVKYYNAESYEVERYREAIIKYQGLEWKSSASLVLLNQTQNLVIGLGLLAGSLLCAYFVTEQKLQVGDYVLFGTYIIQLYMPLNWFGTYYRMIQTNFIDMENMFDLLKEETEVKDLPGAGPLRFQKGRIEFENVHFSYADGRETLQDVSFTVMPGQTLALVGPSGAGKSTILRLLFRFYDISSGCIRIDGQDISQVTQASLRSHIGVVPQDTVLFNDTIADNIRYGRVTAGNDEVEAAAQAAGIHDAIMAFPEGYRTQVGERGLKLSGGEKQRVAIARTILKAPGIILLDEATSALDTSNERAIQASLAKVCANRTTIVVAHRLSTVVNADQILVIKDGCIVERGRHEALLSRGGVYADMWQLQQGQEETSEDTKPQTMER

[16] = AML differentiation inducers, ER-HoxA9 marrow cells – cell-based, GFP/MAC1 double positive, flow cytometry, validation set, primary screen (AID 588685;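 active = differentiation response of at least 50%, scaled between solvent and reference control, from cells with both markers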;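 also: compound exposure lasts four days before antibody staining and flow analysis; 0% = DMSO wells and 100% = 5 µM fulvestrant positive control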); conditions: stronger effect = higher value, normalized: vehicle 0, fulvestrant 100

COc1ccc2cc(C3(C)NC(=O)NC3=O)ccc2c1 (stereo not drawn)
60.5%: double positive events [6]
inactive: percent of DMSO control GFP [1] 95.8% | GFP response vs DMSO [2] 116% | percent response of DMSO control [3] 87.2% | GFP response vs DMSO [4] 117% | GFP response, % of DMSO [5] 99.7% | vesicle binding response [6] 147% | inhibition [7] -9.98% | superoxide response (% of plate) [8] 104% | aptamer binding inhibition [9] 2% | response [10] 2.16% | inhibition [11] -3.7% | response [12] -5.94% | binding (% of control) [13] 99.7% | efflux inhibition (fraction of control) [14] -0.06 | inhibition [15] 8% | differentiation response [16] 7.2%

CCOC(=O)n1c(=O)oc2ccccc21
62.5%: double positive events [6]
inactive: percent of DMSO control GFP [1] 97% | GFP response vs DMSO [2] 104% | percent response of DMSO control [3] 102% | GFP response vs DMSO [4] 102% | GFP response, % of DMSO [5] 107% | vesicle binding response [6] 196% | inhibition [7] 6.55% | superoxide response (% of plate) [8] 105% | aptamer binding inhibition [9] 7% | response [10] -19.8% | inhibition [11] -0.08% | response [12] 10.2% | binding (% of control) [13] 107% | efflux inhibition (fraction of control) [14] 0.08 | inhibition [15] 3% | differentiation response [16] -4.99%

O=C1c2ccccc2C(=O)N1/N=C/c1ccc(Oc2ccc([N+](=O)[O-])cn2)cc1
56.2%: double positive events [6]
inactive: percent of DMSO control GFP [1] 103% | GFP response vs DMSO [2] 107% | percent response of DMSO control [3] 115% | GFP response vs DMSO [4] 92% | GFP response, % of DMSO [5] 107% | vesicle binding response [6] 38.7% | inhibition [7] 12% | superoxide response (% of plate) [8] 106% | aptamer binding inhibition [9] 0% | response [10] -4.65% | inhibition [11] 2.91% | response [12] -3.15% | binding (% of control) [13] 92.5% | efflux inhibition (fraction of control) [14] -0.01 | inhibition [15] -7% | differentiation response [16] -7.57%

O=C(Cc1ccccc1[N+](=O)[O-])NCc1ccncc1
inactive: percent of DMSO control GFP [1] 101% | GFP response vs DMSO [2] 101% | percent response of DMSO control [3] 101% | GFP response vs DMSO [4] 97.4% | GFP response, % of DMSO [5] 97.4% | vesicle binding response [6] 243% | inhibition [7] 6.4% | superoxide response (% of plate) [8] 97.3% | aptamer binding inhibition [9] 7% | response [10] -1.07% | inhibition [11] -3.75% | response [12] -1.46% | binding (% of control) [13] 98.2% | efflux inhibition (fraction of control) [14] -0.03 | inhibition [15] 2% | differentiation response [16] -15.2%
63.2%: double positive events [6]

COc1ccc(Br)cc1C(=O)Nc1ccc(C(=O)O)cc1
63.9%: double positive events [6]
inactive: percent of DMSO control GFP [1] 107% | GFP response vs DMSO [2] 105% | percent response of DMSO control [3] 88.4% | GFP response vs DMSO [4] 127% | GFP response, % of DMSO [5] 68.8% | vesicle binding response [6] 240% | inhibition [7] -0.45% | superoxide response (% of plate) [8] 97.6% | aptamer binding inhibition [9] 3% | response [10] -0.63% | inhibition [11] -7.7% | response [12] 1.41% | binding (% of control) [13] 96.3% | efflux inhibition (fraction of control) [14] -0.04 | inhibition [15] -4% | differentiation response [16] 5.13%

CCC(=O)Nc1ccc(C(=O)N2CCN(C(=O)c3ccco3)CC2)cc1
64.9%: double positive events [6]
inactive: percent of DMSO control GFP [1] 101% | GFP response vs DMSO [2] 109% | percent response of DMSO control [3] 104% | GFP response vs DMSO [4] 101% | GFP response, % of DMSO [5] 99.7% | vesicle binding response [6] 202% | inhibition [7] 4.73% | superoxide response (% of plate) [8] 101% | aptamer binding inhibition [9] 0% | response [10] -11.7% | inhibition [11] 0.87% | response [12] -1.11% | binding (% of control) [13] 95.5% | efflux inhibition (fraction of control) [14] -0.23 | inhibition [15] 0% | differentiation response [16] 7.09%

CC12CCC(C(=O)NCc3ccccn3)(OC1=O)C2(C)C (stereo not drawn)
61.8%: double positive events [6]
inactive: percent of DMSO control GFP [1] 102% | GFP response vs DMSO [2] 103% | percent response of DMSO control [3] 103% | GFP response vs DMSO [4] 98% | GFP response, % of DMSO [5] 103% | vesicle binding response [6] 167% | inhibition [7] 1.59% | superoxide response (% of plate) [8] 92.4% | aptamer binding inhibition [9] 0% | response [10] -3.72% | inhibition [11] 6.09% | response [12] -2.31% | binding (% of control) [13] 104% | efflux inhibition (fraction of control) [14] -0.24 | inhibition [15] 33% | differentiation response [16] 5.67%

O=C(O)c1ccccc1C(=O)OCCCCOC(=O)c1ccccc1C(=O)O
inactive: percent of DMSO control GFP [1] 104% | GFP response vs DMSO [2] 85.6% | percent response of DMSO control [3] 105% | GFP response vs DMSO [4] 82.2% | GFP response, % of DMSO [5] 98.6% | vesicle binding response [6] 1380% | inhibition [7] -0.45% | superoxide response (% of plate) [8] 88% | aptamer binding inhibition [9] 6% | response [10] -3.48% | inhibition [11] -4.07% | response [12] 1.28% | binding (% of control) [13] 92.7% | efflux inhibition (fraction of control) [14] 0.21 | inhibition [15] 2% | differentiation response [16] 4.15%
64.9%: double positive events [6]

Nc1ccc(S(N)(=O)=O)cc1N
66.3%: double positive events [6]
inactive: percent of DMSO control GFP [1] 98.1% | GFP response vs DMSO [2] 119% | percent response of DMSO control [3] 99.2% | GFP response vs DMSO [4] 84.7% | GFP response, % of DMSO [5] 91.7% | vesicle binding response [6] 202% | inhibition [7] 3.55% | superoxide response (% of plate) [8] 82.8% | aptamer binding inhibition [9] 3% | response [10] 31.7% | inhibition [11] 7.24% | response [12] 0.32% | binding (% of control) [13] 103% | efflux inhibition (fraction of control) [14] -0.28 | inhibition [15] 14% | differentiation response [16] 2.46%
